This test relates to E. coli TESEC Mtb Alr. Nature of the test: growth (OD600 after 10 h); higher = more growth (less inhibition). As to conditions: compound 0.1 mM. On the procedure:
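TESEC Mtb Alr E. coli, or the Alr+ wild-type control, in 384-well plates with Prestwick library compounds at 0.1 mM and 1% DMSO, across arabinose induction levels of 1E3 to 1E7 nM. Growth is read as OD600 after 10 h at 37 °C in triplicate biological replicates.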

[1] abbreviates: arabinose 1000 nM, raw OD600 reference: median of DMSO wells 0.294, cell-free background 0.041.
Setting [2] is: arabinose 10000 nM, raw OD600 reference: median of DMSO wells 0.264, cell-free background 0.041.
The mark [3] stands for this setting: arabinose 100000 nM, raw OD600 reference: median of DMSO wells 0.201, cell-free background 0.041.
The mark [4] stands for this setting: arabinose 1000000 nM, raw OD600 reference: median of DMSO wells 0.193, cell-free background 0.041.
The mark [5] stands for this setting: arabinose 10000000 nM, raw OD600 reference: median of DMSO wells 0.146, cell-free background 0.041.

Structures can show the parent of a compound that is named as a salt. ± gives the standard deviation of the averaged measurements.

`CN1CCN(C(c2ccccc2)c2ccccc2)CC1` [Cyclizine hydrochloride] returned a growth under setting [1] of 0.278 ± 0.011; a growth under setting [2] of 0.256 ± 0.0077; a growth under setting [3] of 0.188 ± 0.025; a growth under setting [4] of 0.142 ± 0.013; a growth under setting [5] of 0.142 ± 0.0021.

As for `Nc1ccn([C@@H]2CS[C@H](CO)O2)c(=O)n1` [Lamivudine], the growth runs as follows: under setting [1], 0.292 ± 0.011; under setting [2], 0.262 ± 0.0097; under setting [3], 0.211 ± 0.037; under setting [4], 0.209 ± 0.0042; under setting [5], 0.144 ± 0.0079.

For `CCC1(C)CC(=O)NC1=O` (stereo not given) [Ethosuximide], the growth came to 0.287 ± 0.014 under setting [1]; 0.267 ± 0.0062 under setting [2]; 0.219 ± 0.016 under setting [3]; 0.1876 ± 0.0001 under setting [4]; 0.141 ± 0.003 under setting [5].

In the case of `CCOc1ccccc1OC(c1ccccc1)C1CNCCO1` (stereo not given) [Reboxetine mesylate], the growth came to 0.265 ± 0.023 under setting [1]; 0.253 ± 0.012 under setting [2]; 0.2 ± 0.02 under setting [3]; 0.15 ± 0.0074 under setting [4]; 0.1507 ± 0.0007 under setting [5].

Regarding `CCCN(CCC)S(=O)(=O)c1ccc(C(=O)O)cc1` [Probenecid], the growth was 0.254 ± 0.0078 under setting [1]; 0.261 ± 0.011 under setting [2]; 0.221 ± 0.047 under setting [3]; 0.153 ± 0.0022 under setting [4]; 0.159 ± 0.0038 under setting [5].

Consider `COc1ccc(Cl)cc1C(=O)NCCc1ccc(S(=O)(=O)NC(=O)NC2CCCCC2)cc1` [Glibenclamide], for which the growth worked out at 0.166 ± 0.035 under setting [1]; 0.146 ± 0.004 under setting [2]; 0.144 ± 0.0077 under setting [3]; 0.0688 ± 0.0014 under setting [4]; 0.125 ± 0.0025 under setting [5].

Turning to `O=C(COc1ccc(Cl)cc1)N1CCN(Cc2ccc3c(c2)OCO3)CC1` [Fipexide hydrochloride], the growth was 0.146 ± 0.0033 under setting [1]; 0.138 ± 0.0033 under setting [2]; 0.154 ± 0.0017 under setting [3]; 0.0771 ± 0.0022 under setting [4]; 0.144 ± 0.0034 under setting [5].

In the case of `CCOC(=O)C1=C[C@]2(CC)CCCN3CCc4c(n1c1ccccc41)[C@@H]32` [Vinpocetine], the growth is 0.271 ± 0.015 under setting [1]; 0.25 ± 0.0089 under setting [2]; 0.184 ± 0.015 under setting [3]; 0.145 ± 0.005 under setting [4]; 0.143 ± 0.0046 under setting [5].

The values above are taken from the supplement of paper PMC9262897, “Low-cost anti-mycobacterial drug discovery using engineered E. coli” (Nature Communications, 2022).
